CF NFkB inh = blocks PAF-induced NF-kB reporter in cystic fibrosis cells. KKLEB NF-kB-GFP reporter, GFP fluorescence overnight. inhibition, % at 5 µM. 0.86% of 360,000 active. AID 588850;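 active means at least 50% inhibition at 5 µM, scaled per plate between neutral and stimulator controls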;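 further: PAF is a Pseudomonas aeruginosa culture filtrate used as stimulus; plate controls were PAF-stimulated DMSO wells for no effect and unstimulated DMSO wells for full effect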
KKLEB cytotox = CF airway cell cytotoxicity counter-screen; KKLEB CF airway cells viability, ATPlite luminescence, overnight; stronger effect = lower value; cells stimulated with P. aeruginosa culture filtrate; 0.36% of 360,000 active; AID 602141; activity change (cytotoxicity), % at 5 µM;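 active means corrected activity change at or below -50% at 5 µM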
EWS-Fli inh = blocks EWS/Fli oncoprotein-driven transcription | A673 NR0B1-luciferase reporter, viability-normalised | inhibition, % at 12.6 µM | 0.67% of 350,000 active | AID 651661;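 active means mean inhibition of at least 50% after viability correction, with every replicate also passing that limit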;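 further: firefly luciferase signal divided by Alamar Blue viability fluorescence both relative to DMSO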
HIF-2a inh = inhibitors of HIF-2a; inhibition, % at 18.8 µM; 786-0 RCC cells HIF-2a reporter, luciferase luminescence, overnight; AID 624352; 0.72% of 360,000 active;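 active means inhibition of the luminescence signal of 40% or more relative to plate controls, in a single-dose primary screen at 18.75 µM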
PAX8 inh HTS = PAX8 transcriptional activity inhibition | RMG-I TPO-luciferase reporter, SteadyGlo, 24 h | inhibition, % at 12.6 µM | 1.2% of 360,000 active | AID 652154;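 active means mean replicate inhibition at least 60% with every replicate also reaching 60%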;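 further: luciferase light reporting Pax8 driven TPO promoter activity; plate controls were median of neutral control wells for no effect and mitoxantrone controls for full effect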
The depositor's hits bear a star; ? = inconclusive; . = no result shown. In the library only some 2.1% were active in any assay of this set; here they are far more common.

SMILES	CF NFkB inh	KKLEB cytotox	EWS-Fli inh	HIF-2a inh	PAX8 inh HTS
C[C@@H]1CCCCO[C@@H](CN(C)Cc2ccc(Cl)c(Cl)c2)[C@H](C)CN([C@@H](C)CO)C(=O)c2cc(NC(=O)Nc3ccc(F)cc3)ccc2O1	.	.	9	.	67*
Cc1c(NC(=O)c2cccc(NC(=O)COc3ccccc3C#N)c2)c(=O)n(-c2ccccc2)n1C	-23	-5	?	45*	65*
CCCNC(=O)C[C@@H]1CC[C@H]2[C@H](COc3ccc(NC(=O)NCC)cc3C(=O)N2C)O1	.	.	-1	.	1
CNC(=O)NC(=S)NC(=O)c1ccccc1Cl	3	5	-1	11	-4
CCCCCC(=O)N[C@@H](c1ccccc1)[C@@H](O)C(=O)O[C@H]1C[C@@]2(O)[C@@H](OC(=O)c3ccccc3)C3[C@](C)(C(=O)[C@H](OC(C)=O)C(=C1C)C2(C)C)[C@@H](O)C[C@H]1OC[C@@]31OC(C)=O (stereo partly specified)	20	-20	57*	23	.
COc1ccc(/C=C2/SC(=O)N(CCC(=O)Nc3ccccc3)C2=O)cc1OC	60*	-54*	-11	-10	-2
CC(=O)c1sc(NC(=O)CS(=O)(=O)c2ccc(F)cc2)nc1C	-18	6	-6	-14	.
Cc1ccc(C)c(NC(=S)NC(NC(=O)Cc2cccc3ccccc23)C(Cl)(Cl)Cl)c1 (stereo unspecified)	71*	-70*	.	17	.
CN(C)S(=O)(=O)c1cccc(-c2nn(-c3ccccc3)cc2/C=C2\SC(=S)NC2=O)c1	53*	-17	-1	0	2
C[C@@H]1CCCCO[C@H](CN(C)S(=O)(=O)c2ccccc2)[C@H](C)CN([C@@H](C)CO)C(=O)c2cc(NC(=O)Nc3ccc(C(F)(F)F)cc3)ccc2O1	.	.	3	.	64*
COc1cccc(NC(=O)CNS(=O)(=O)c2ccc(Cl)cc2)c1	-3	-2	.	13	.
CCC[C@@H](CN[C@@H](CNC)[C@H](C)CC)NCC1CCC(C(C)(C)C)CC1 (stereo partly specified)	9	-30	56*	-3	93*
Cc1ccc(-n2c(-c3ccc(Br)cc3)c[n+]3c2CCc2ccc4cccnc4c2-3)cc1	20	-52*	.	10	.
CCCN1C(=O)/C(=C/c2nc3ccccc3c(=O)[nH]2)c2cc(C)ccc21	1	12	-23	-7	-5
Cc1ccc(-c2nc(C)sc2CC(=O)OCC(=O)Nc2cccc([N+](=O)[O-])c2)cc1	-2	9	-4	13	109*
c1ccc(-c2nnc(-c3ccccn3)nc2NC2CCCCC2)cc1	35	-15	.	-27	69*
C[C@H](CO)N1C[C@H](C)[C@H](CN(C)S(=O)(=O)c2ccccc2)OCCCC[C@H](C)Oc2ccc(NC(=O)Nc3ccc(C(F)(F)F)cc3)cc2C1=O	.	.	4	.	74*
CCOC(=O)c1csc(NC(=O)CCS(=O)(=O)c2ccc(Cl)cc2)n1	-14	17	0	1	84*
COc1ccc2c(c1OC)C(=O)N1c3ccccc3C(=O)N(c3ccc(F)cc3)C21 (stereo unspecified)	32	-4	.	-5	.
CCOc1ccc(N2C(=O)S/C(=C\c3ccc(O)c(OC)c3)C2=O)cc1	0	9	18	-33	1
O=C(CCl)Nc1cccc(S(=O)(=O)NC2=NCCCCC2)c1	-7	-18	62*	35	45
Cc1ccc(C(=O)N(C)CC(=O)Nc2ccc(Cl)c(C(F)(F)F)c2)cc1S(=O)(=O)N1CCCCC1	16	-32	48	11	24
Cc1ccc(S(=O)(=O)N(C)C[C@@H]2OCCCC[C@H](C)Oc3ccc(NC(=O)Nc4ccc(F)cc4)cc3C(=O)N([C@H](C)CO)C[C@H]2C)cc1	4	-18	14	-4	64*
Cc1ccc(C)c(-c2cc(C(=O)Nc3cccnc3)c3ccccc3n2)c1	-25	7	10	15	5
Oc1c(C(c2ccccc2Cl)N2CCCC2)ccc2cccnc12 (stereo unspecified)	-18	-17	26	-10	49
SMILES	CF NFkB inh	KKLEB cytotox	EWS-Fli inh	HIF-2a inh	PAX8 inh HTS
C[C@H]1CCCCO[C@@H](CN(C)C(=O)Nc2ccc(C(F)(F)F)cc2)[C@@H](C)CN([C@@H](C)CO)C(=O)c2cc(NS(=O)(=O)c3ccc(Cl)cc3)ccc2O1	.	.	9	.	-3
C[C@@H]1CN([C@@H](C)CO)S(=O)(=O)c2ccc(-c3cccnc3)cc2O[C@H]1CN(C)C(=O)CC1CC1	.	.	-1	.	.
CNC(=O)NC(=O)C(C)OC(=O)CCCc1nc2ccccc2s1 (stereo unspecified)	-7	-12	10	7	5
COc1ccc([Si](C)(C)[C@@H]2[C@@H](CCn3cc([C@H](O)c4ccccc4)nn3)O[C@]3(C(=O)N(Cc4cccc(N5CCOC5=O)c4)c4ccccc43)[C@H]2C)cc1	.	.	12	.	?
Cc1cc(C(=O)Nc2cccc3c2O[C@@H](CN(C)C(=O)Nc2ccccc2)[C@H](C)CN([C@@H](C)CO)C3=O)n(C)n1	.	.	2	.	0
O=C(Nc1ccc(OCc2ccccc2)cc1)c1cccnc1	7	9	.	-107	.
CCCC(=O)Nc1ccc2c(c1)OC[C@@H](C)N(Cc1nccs1)C[C@@H](C)[C@@H](OC)CN(C)C2=O	.	.	2	.	19
O=C(Nc1nc(-c2cccs2)cs1)c1ccc([N+](=O)[O-])o1	76*	-13	-4	-10	67*
COC(=O)C1=C(C)N(Cc2cccc(C(F)(F)F)c2)C(=NCc2ccc(OC)cc2)NC1c1cccc(C(F)(F)F)c1 (stereo unspecified)	.	.	50	.	77*
C=CCC[C@H](Cc1ccc(F)cc1)C(=O)OC[C@@H](Cc1c[nH]c2ccccc12)NC(=O)[C@@H](CC=C)CC(=O)N[C@@H](CO)Cc1ccccc1	17	-26	-2	-8	78*
COc1cccc(S(=O)(=O)NCC(=O)Nc2ccc(C(C)(C)C)cc2)c1	-8	9	5	15	88*
COc1ccc2cc3c(N)nn(C(=O)C4CCC(C(C)(C)C)CC4)c3nc2c1 (stereo unspecified)	82*	-7	-6	23	-13
CCNC(=O)Nc1ccc2c(c1)C(=O)N(C)[C@H]1CC[C@H](CC(=O)Nc3ccccc3)O[C@H]1CO2	.	.	-4	.	-15
CCOc1ccc(Nc2nc(N)c3ccccc3n2)cc1	-8	-56*	69*	47*	42
Fc1ccc(Nc2nc(-c3ccncc3)nc3ccccc23)cc1F	-21	-9	7	10	-5
CCCNC(=O)Nc1ccc2c(c1)C(=O)N(C)C[C@H](OC)[C@H](C)CN(C(=O)C1CCC1)[C@@H](C)CO2	.	.	-4	.	5
Cc1c2cnn(CC(=O)N3CCOCC3)c(=O)c2c(C)n1Cc1ccc(F)cc1	6	7	-2	3	-1
